Source: PubChem (National Center for Advancing Translational Sciences (NCATS))
The sample as a whole holds a higher share of hits than the screen did.
12-LOX inh – Primary qHTS assay for inhibitors of human arachidonate 12S-lipoxygenase (ALOX12): Round 2; 580,000 tested, 1.1% active; purified 12hLO, xylenol orange hydroperoxide absorbance; Polyunsaturated fatty acid lipoxygenase ALOX12 (Homo sapiens), P18054; Potency, µM (doses to about 108 µM), inactives show at the highest dose activity change, negative = inhibition, usual class: inhibitors; note: potency is the fitted concentration of half-maximal effect
Target sequence (P18054 whole entry, looked up): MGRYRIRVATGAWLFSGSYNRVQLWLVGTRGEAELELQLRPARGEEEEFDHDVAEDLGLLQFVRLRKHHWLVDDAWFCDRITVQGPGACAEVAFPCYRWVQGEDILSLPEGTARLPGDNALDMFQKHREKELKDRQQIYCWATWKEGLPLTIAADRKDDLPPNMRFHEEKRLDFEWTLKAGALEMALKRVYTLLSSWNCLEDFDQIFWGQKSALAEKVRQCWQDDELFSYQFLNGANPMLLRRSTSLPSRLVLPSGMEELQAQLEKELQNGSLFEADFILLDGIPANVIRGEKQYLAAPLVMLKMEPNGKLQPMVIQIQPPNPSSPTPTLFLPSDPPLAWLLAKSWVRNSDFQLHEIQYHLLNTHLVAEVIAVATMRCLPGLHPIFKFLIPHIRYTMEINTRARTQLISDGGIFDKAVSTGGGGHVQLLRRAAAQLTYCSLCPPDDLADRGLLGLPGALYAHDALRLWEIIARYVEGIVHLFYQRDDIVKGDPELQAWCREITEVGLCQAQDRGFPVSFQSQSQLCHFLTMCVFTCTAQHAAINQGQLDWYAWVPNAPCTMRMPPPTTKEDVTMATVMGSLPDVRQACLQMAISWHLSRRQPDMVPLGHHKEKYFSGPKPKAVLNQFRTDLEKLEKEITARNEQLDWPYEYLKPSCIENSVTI
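Hydroperoxide product was detected by ferrous iron/xylenol orange as the 573 to 405 nm absorbance ratio. Arachidonic acid at 40 uM (final) was turned over for 30 min at room temperature by 150 nM human 12hLO, pH 7.0 Hepes buffer, after 15 min compound preincubation.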
DT40 TDP1 CPT – qHTS for Inhibitors of human tyrosyl-DNA phosphodiesterase 1 (TDP1): qHTS in cells in presence of CPT; chicken DT40 Tdp1-/-;hTDP1 cells + 20 nM CPT, ATP luminescence, 48 h; Potency, µM (doses to about 46.2 µM), for inactives: at the highest dose activity change, negative = growth inhibition, usual class: inhibitors; 420,000 tested, 12% active; AID 686979, 2013; note: potency is the fitted concentration of half-maximal effect; nearly all actives have a fitted effect of over 55% in size
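Chicken DT40 Tdp1-/- cells complemented with human TDP1, 400 cells/well, exposed to compounds plus 20 nM camptothecin for at least 48 h at 37 C; viability read as ATP content by CellTiter-Glo luminescence.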
TDP1 cell noCPT – qHTS for Inhibitors of human tyrosyl-DNA phosphodiesterase 1 (TDP1): qHTS in cells in absence of CPT; AID 686978, 2013; 420,000 tested, 15% active; DT40 Tdp1-/- hTDP1 cells, no CPT, ATP luminescence, 48 h; Potency, µM (series often up to 46.2 µM), for the others: at the top dose activity change, negative = growth inhibition, most hits filed as inhibitors; note: potency is the fitted concentration of half-maximal effect; nearly all actives have a fitted effect of over 55% in size
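Compound effects on proliferation are scored in DT40 Tdp1-/-;hTDP1 cells in the absence of CPT. ATP levels (CellTiter-Glo luminescence) are recorded after a ≥48 hr, 37 °C incubation.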
IL1B secr inh – qHTS for Inhibitors of Inflammasome Signaling: IL-1-beta AlphaLISA Primary Screen; THP-1 LPS/ATP IL-1B secretion, AlphaLISA, 16 h; stronger effect = lower value; activity change, % at 57.5 µM; 360,000 tested, 4.7% active; in the data active = activity change below about -50%; inconclusive = mostly about -30% to -49%
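Secreted IL-1B measured by AlphaLISA bead assay after 16 h compound exposure of THP-1 cells; compounds (final up to 57.5 uM) added 1 h before LPS (250 ng/mL) and ATP (1.25 mM) stimulation; lower signal means less secretion.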
HT1080NT lethal – qHTS for induction of synthetic lethality in tumor cells producing 2HG: qHTS for the HT-1080-NT fibrosarcoma cell line; 360,000 tested, 1.6% active; Potency, µM (doses to about 46.1 µM), for the others: top-dose activity, negative = less viability, most hits filed as cytotoxic; AID 686970, 2013; HT-1080-NT fibrosarcoma viability, CellTiter-Glo ATP luminescence, 48 h;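 note: NT is the 2HG producing partner of a matched IDH1 knockdown line; potency is the fitted concentration of half-maximal effect; 0% = DMSO-treated cells and -100% = media-only wells without cells; nearly all actives have a fitted effect of over 55% in size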
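Viability of the 2HG-overproducing fibrosarcoma line after 48 hours of compound exposure at 37 degrees C was determined by luminescence with CellTiter-Glo, and concentration-effect curves were then fitted and categorized.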
HT1080 IDH1KD tx – qHTS for induction of synthetic lethality in tumor cells producing 2HG: qHTS for the HT-1080-IDH1KD cell line. AID 686971, 2013. Potency, µM (top dose mostly 46.1 µM), inactives show at the highest dose activity, negative = toxicity, usual class: cytotoxic. HT-1080 IDH1 knockdown viability, ATP luminescence, 48 h. 360,000 tested, 2% active;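 note: potency is the fitted concentration of half-maximal effect; 0% = DMSO wells and -100% = cell-free medium wells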
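% activity derives from luminescence (CellTiter-Glo), normalised to DMSO and no-cell wells. HT-1080-IDH1KD cells, 750/well, had 48 h compound exposure at 37 °C.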
An asterisk follows results filed as active; ? = inconclusive; . = no result given; [ ] = another dose, or the depositor's remark. Unless noted, calls come from the whole dose curve; as a rule, active = well fitted curve in the direction sought with a large enough effect; inconclusive = small, poorly fitted or top-dose-only effect, or another doubt; inactive = no such curve, though single readings can be large; an effect the other way counts as inactive or inconclusive. Unless noted, % is set by controls: 0 for no effect and ±100 for the full control effect.

SMILES	12-LOX inh	DT40 TDP1 CPT	TDP1 cell noCPT	IL1B secr inh	HT1080NT lethal	HT1080 IDH1KD tx
O=C(COC(=O)CC1CC2CCC1C2)Nc1ccc(Cl)c(S(=O)(=O)N2CCOCC2)c1 (configuration not stated)	-1%	16µM*	?	44	-14%	?
Cc1cc(C)nc(/N=C(\NC(=O)C(C)(C)C)Nc2ccc(F)cc2)n1	10%	7%	-3%	9	19%	22%
COC(=O)c1cc(Sc2c(Cl)cccc2Cl)ccn1	40µM*	-25%	2.3µM*	32	-19%	?
CC(C)c1ccc(-c2csc(NC(=O)c3cccs3)c2C(=O)O)cc1	-20%	?	?	0	?	?
COc1ccc(NC(=O)CN(c2ccc(OC)c(Cl)c2)S(=O)(=O)c2ccccc2)c(OC)c1	0%	?	23µM*	39	-13%	-4%
COc1ccc(N2CCN(C(=O)CSc3ccc([N+](=O)[O-])cc3)CC2)cc1	-16%	?	23µM*	-10	13%	-3%
Cc1ccc2oc(C(=O)Nc3cccc(C(=O)N(C)C)c3)cc(=O)c2c1	4%	.	.	.	.	.
CC(C)Cc1cc(C[C@@H]2C[C@H](NC(=O)c3ccco3)C2(C)C)no1	1%[176 µM]	.	.	.	.	.
Cc1cccc(NC(=O)CNC(=O)c2cc3ccc(F)cc3nc2C)c1C	-1%	.	.	.	.	.
O=C(NCC(c1ccco1)N1CCc2ccccc21)C(=O)Nc1ccc(F)cc1F (configuration not stated)	?	4.1µM*	3.3µM*	1	?	?
COc1ccc(/C=N/NC(=O)CCn2cnc(-c3ccccc3)c2-c2ccccc2)cc1OC	0%	5.2µM*	6.5µM*	16	9.2µM*	8.2µM*
O=S(=O)(c1ccccc1)N1CCN(S(=O)(=O)c2ccc(F)cc2)CC1	17%	1%	-11%	-11	-20%	-19%
CCOCCCNC(=O)C(c1ccc(OC)cc1)N(Cc1cccs1)C(=O)c1ccc(NC(C)=O)cc1 (configuration not stated)	-21%	8.2µM*	12µM*	.	.	.
COc1ccc(CNC(=O)c2nc(S(=O)(=O)Cc3ccccc3)ncc2Cl)cc1	-8%	1.3µM*	1.3µM*	-99*	?	?
CCCCCC[N+](C)(C)CC/C=C1/c2ccccc2Sc2ccc(Cl)cc21	?	7.3µM*	5.8µM*	-24	-20%	-24%
O=S(=O)(Cc1ccccc1)N=Nc1c(O)[nH]c2ccc(Br)cc12	.	13µM*	18µM*	76	-4%	-3%
COc1ccc(CN(C2CCCCC2C)S(=O)(=O)c2ccc(S(=O)(=O)N(C)C)cc2)cc1OC (configuration not stated)	-21%	16µM*	21µM*	49	-4%	-12%
Cc1c(CCC(=O)Nc2nc3ccccc3[nH]2)c(=O)oc2c(C)c(O)ccc12	-6%	.	.	.	.	.
CCCCOc1ccc(C(C)NC(=O)C2CCCN(S(=O)(=O)CCC)C2)cc1 (configuration not stated)	-9%	12µM*	16µM*	1	-5%	-16%
Cc1ccc(-c2cccc(C(=O)NCCc3ccccc3)n2)c2ccccc12	-7%	26µM*	16µM*	-14	-26%	-17%
Cc1ccccc1Oc1ccc2c(c1)[C@@H]1C[C@H](N(C)C(=O)Nc3cc(Cl)cc(Cl)c3)[C@H]([C@H](C)O)C(=O)N1CC2	2%	?	18µM*	?	-11%	-15%
CC(C)NCC(=O)C12CC3CC(CC(C3)C1)C2	11%	-4%	-4%	-4	-4%	1%
CCc1ccc2c(CN3CCc4cc(S(N)(=O)=O)ccc43)cc(=O)oc2c1	14µM*	.	.	.	.	.
Cc1ccc(NC(=O)C2CCN(S(=O)(=O)c3c(C)noc3C)CC2)c(C)c1	-23%	2%	-10%	.	.	.
CCOC(=O)c1c(C)n(C)c2ccc(OCC(O)Cn3c(C)nc4ccccc43)cc12 (configuration not stated)	23%	?	18µM*	-54*	-26%	?
SMILES	12-LOX inh	DT40 TDP1 CPT	TDP1 cell noCPT	IL1B secr inh	HT1080NT lethal	HT1080 IDH1KD tx
COc1cc(OC)c(NS(=O)(=O)c2cc(C(=O)N3CCC(C(N)=O)CC3)ccc2C)cc1Cl	5%	.	.	.	.	.
O=C1C(=O)N(C2CCN(C(=O)c3ccccc3F)CC2)CCN1Cc1ccc(F)cc1	-9%	10%	-1%	.	.	.
C(=C\c1nc2ccccc2s1)/c1ccc2c(c1)OCO2	.	?	11µM*	.	.	.
Cc1ccc(CCNC(=O)c2ccc(NC(=O)N3CC(C)Sc4ccccc43)cc2)cc1 (configuration not stated)	-2%	?	?	.	.	.
CCOCCn1c(CN(C)Cc2ccccc2)nc2c1c(=O)n(C)c(=O)n2C	9%	?	23µM*	43	0%	2%
COCCCNC(=O)c1ccc(NC(=O)N2CCCCc3ccccc32)cc1	-7%	-1%	-3%	.	.	.
C[C@@H]1COC(=O)[C@H](CC(=O)OC(C)(C)C)C/C=C\C[C@H](CC(=O)N(CCO)Cc2ccccc2)C(=O)N1	?	-15%	-16%	-4	-7%	2%
